Reference: PubChem BioAssay (NCI)
The panel holds about 79,000 compounds, 15% with a hit somewhere; the sample as a whole holds those more often. The source made the active and inactive calls. No stated cut-off is given here; in the data, active means growth inhibition above about 70%; inactive means the rest.

Columns and labels:
[1] = NCI Yeast Anticancer Drug Screen. Data for the rad50 strain (AID 155);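 further: 0% = growth of vehicle-only cultures of the same strain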; settings: S. cerevisiae rad50 strain growth inhibition; at 50.0 µM; hits give high values
In short: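 Yeast carrying a defined DNA repair defect were exposed to test compounds, and growth was compared with vehicle-treated controls to give percent inhibition.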

[2] = NCI Yeast Anticancer Drug Screen. Data for the mec2-1 strain (AID 157); settings: S. cerevisiae mec2-1 strain, at 50.0 µM, hits give high values
In short: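 Vehicle-treated cultures served as reference for growth inhibition of compound-exposed mec2-1 yeast.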

[3] = NCI Yeast Anticancer Drug Screen. Data for the sgs1 mgt1 strain (AID 161);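 further: 0% = growth of cultures given vehicle only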; settings: S. cerevisiae sgs1 mgt1 strain, at 50.0 µM, hits give high values
In short: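 Read-out: growth inhibition vs vehicle controls. Cells: mutant yeast strain deficient in DNA damage repair.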

[4] = NCI Yeast Anticancer Drug Screen. Data for the cln2 rad14 strain (AID 165);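 further: 0% = growth equal to vehicle treated cultures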; settings: S. cerevisiae cln2 rad14 strain, at 50.0 µM, hits give high values
In short: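 Each compound was tested on cln2 rad14 yeast. Inhibition of growth was calculated against vehicle-exposed controls.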

[5] = NCI Yeast Anticancer Drug Screen. Data for the bub3 strain (AID 167); settings: S. cerevisiae bub3 mutant strain, at 50.0 µM, hits give high values
In short: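 Compounds were applied to a genetically altered yeast strain carrying a cell-cycle control defect. Growth inhibition was scored against vehicle-treated controls.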

[6] = NCI Yeast Anticancer Drug Screen. Data for the mlh1 rad18 strain (AID 175); settings: S. cerevisiae mlh1 rad18 strain growth inhibition; at 50.0 µM; hits give high values
In short: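 Vehicle-treated cultures served as the reference for growth inhibition in a yeast strain carrying DNA damage repair alterations exposed to each compound.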

Measured: growth inhibition

NC(=O)CN1CC(C2=C(O)CN(CC(N)=O)C2=O)=CC1=O
inactive: [1] -23.9% | [2] -8.6% | [3] -10.1% | [4] -43.5% | [5] -6.35% | [6] -9.2%

Cc1cc(C)n2ncnc2n1
inactive: [1] 16.9% | [2] -22.6% | [3] 7.9% | [4] 4.15% | [5] -5.15% | [6] 5.35%

Cc1nc(-c2ccccc2)oc1-c1ccccc1
inactive: [1] 8.6% | [2] -1.5% | [3] -1.7% | [4] 6.95% | [5] 0.05% | [6] -4.35%

COC1OC2COC(c3ccccc3)OC2C(O)C1N=[N+]=[N-] (centres undefined)
inactive: [1] 3.4% | [2] 0.7% | [3] -1.35% | [4] -19.9% | [5] -4.4% | [6] 7.9%

COC(=O)C(=O)Cc1nc2ccccc2s1
inactive: [1] 6.25% | [2] 1.35% | [3] 6.15% | [4] -29.8% | [5] -7.3% | [6] 7.3%

CCCCC(C(=O)OCC)[N+](=O)[O-] (centres undefined)
inactive: [1] -24.2% | [2] -25.2% | [3] 2.5% | [4] 5.5% | [5] 2.35% | [6] 16.4%

CC(C)(C)OC(=O)NNC(=O)c1ccc([N+](=O)[O-])cc1
inactive: [1] 17.2% | [2] -9.8% | [3] -2.5% | [4] 30.6% | [5] 3.75% | [6] 5.8%

O=C(CO)c1ccccc1
inactive: [1] -11.9% | [2] 10.3% | [3] -3.8% | [4] 25.6% | [5] 4% | [6] 19.6%

Nc1[nH]c(=O)nc2nc(I)[nH]c12
inactive: [1] 5.05% | [2] 2.75% | [3] 22.7% | [4] -17.2% | [5] 22.9% | [6] 3.35%

ClCCOc1ccc2ccccc2c1
inactive: [1] 13.4% | [2] -6.1% | [3] 0.55% | [4] 4.05% | [5] 0.5% | [6] 12.1%

O=c1c2cc([N+](=O)[O-])ccc2[nH]n1Cc1ccccc1Cl
inactive: [1] -0.1% | [2] 12.3% | [3] -3.8% | [4] 14.9% | [5] 6.6% | [6] -4.45%

CC(CC(=O)O)C(C)(C#N)C(=O)O (centres undefined)
inactive: [1] 1.8% | [2] 1.4% | [3] 2.8% | [4] -41.5% | [5] 0.05% | [6] -4.95%

CN=C1N[N+]2=CCCCC2S1 (centres undefined)
inactive: [1] 17.8% | [2] 3.35% | [3] 19.7% | [4] 0.75% | [5] 2.4% | [6] 13.3%

Cc1[nH]n(-c2ncc(C#N)c(=O)[nH]2)c(=O)c1CCO
inactive: [1] -8.75% | [2] -34.1% | [3] -16% | [4] -31.9% | [5] -11.8% | [6] -71.3%

CCC(=O)C12OC3OC(C)(C)OC3C1OC(C)(C)O2 (centres undefined)
inactive: [1] 0.25% | [2] 0.75% | [3] -15.2% | [4] 25.1% | [5] -1.9% | [6] 4.7%

Ic1ccc(-n2cccc2)cc1
inactive: [1] 8.4% | [2] 5.55% | [3] -1.7% | [4] -3.25% | [5] 13.8% | [6] -18.6%

CC(NC(=O)C(OC(=O)C(C)NC(=O)OC(C)(C)C)C(C)C)C(=O)OC(C(=O)O)C(C)C (centres undefined)
inactive: [1] -24.2% | [2] 10.3% | [3] -5.75% | [4] -1.1% | [5] 2.1% | [6] -7.15%

CCOC(=O)C(CCCCS(=O)(=O)O)C(=O)OCC
inactive: [1] -12.3% | [2] -9.35% | [3] -18.9% | [4] -35% | [5] -5.25% | [6] 11.2%

C/C(=C\Cc1cc(O)c(C)cc1O)CC/C=C(\C)Cc1cc(C)co1
inactive: [1] -14.9% | [2] -19.7% | [3] -35.5% | [4] 17.9% | [5] -1.3% | [6] -8.75%

CCOC(=O)NC(=S)C1=C(N2CCOCC2)CCC1
inactive: [1] -16.1% | [2] -34.4% | [3] 1.95% | [4] 7.25% | [5] -28.4% | [6] 6.45%

COc1cccc(C2c3cc4c(cc3OC(Nc3ccccc3)C2C)OCO4)c1OC (centres undefined)
inactive: [1] -28.4% | [2] 6.25% | [3] -28.1% | [4] 3.35% | [5] -36.9% | [6] -21.4%

COc1ccc(Cl)cc1NC(=O)Oc1ccccc1C(N)=O
inactive: [1] -1.05% | [2] 43.5% | [3] 24.6% | [4] -12.8% | [5] 40.6% | [6] 3.1%

O=C1C=Cc2ccccc2/C1=C/c1nc(-c2ccc(Cl)cc2)oc1O
inactive: [1] -3.2% | [2] 7.05% | [3] -8.75% | [4] -1.2% | [5] 6.9% | [6] -13.3%

CC(=O)N(C(C)=O)c1ccc2c(c1)Cc1ccccc1-2
inactive: [1] 14.9% | [2] -12.9% | [3] 17.4% | [4] 3.85% | [5] 35.3% | [6] 15.1%

CN(C1CCCCC1)S(=O)(=O)c1ccc(N)cc1
inactive: [1] 7.65% | [2] -3.35% | [3] 12% | [4] 11.4% | [5] 5.25% | [6] 24.5%

CSc1c(S(C)=O)[nH]c2cc(Br)cc(Br)c12 (centres undefined)
active: [1] 84.2% | [2] 89.3% | [3] 88.7% | [4] 71.6% | [5] 89.4% | [6] 85.2%

CN(C)c1ccc(C(c2cc3c(cc2O)OCO3)N2CCN(C(c3ccc(N(C)C)cc3)c3cc4c(cc3O)OCO4)CC2)cc1 (centres undefined)
inactive: [1] 39.8% | [2] 31.4% | [3] 28.9% | [4] 9.3% | [5] 13.8% | [6] 36.5%

CCCCC(O)C(=O)NCCC(=O)c1ccccc1 (centres undefined)
inactive: [1] -7.1% | [2] 5.95% | [3] 3.45% | [4] 22.9% | [5] 14.1% | [6] 20.4%

O=C(O)c1cc(C(=O)O)cc(S(=O)(=O)NCCO)c1
inactive: [1] 3.05% | [2] -10.5% | [3] 2.1% | [4] -30.2% | [5] 3% | [6] 5.1%

CN(C)CCNC(=O)c1cccc2c1Oc1cccc([N+](=O)[O-])c1O2
inactive: [1] -12.7% | [2] -14.1% | [3] -9.85% | [4] 14.4% | [5] -12.1% | [6] -34.3%

Cc1ccc(S(=O)(=O)N/N=C(/c2ccccc2)c2ccsc2C)cc1
inactive: [1] 6.7% | [2] 37.3% | [3] 37% | [4] 24.2% | [5] 41.3% | [6] 53.4%

CCOC(=O)NC(=S)NC(C)c1ccccc1 (centres undefined)
inactive: [1] -10.2% | [2] 10.6% | [3] 35.5% | [4] -8.85% | [5] 15% | [6] 1.15%

N#CSCc1cc(Cl)c(CSC#N)c(Cl)c1Cl
inactive: [1] -6.95% | [2] 22.2% | [3] -3% | [4] 16.6% | [5] 13.2% | [6] 31.4%

Brc1ccc(/C(=N/Nc2ccccc2)Oc2ccccc2)cc1
inactive: [1] 17.6% | [2] 1.8% | [3] 16.1% | [4] 25.3% | [5] 14.8% | [6] 19.6%

COc1ccc(C=Nc2ccc3c(c2)OCO3)cc1Br
inactive: [1] 16.9% | [2] 16.9% | [3] 11.7% | [4] 14.6% | [5] 9.4% | [6] 19.2%

C=CCc1cccc(CC=C)c1OCCN(CC)CC
inactive: [1] 13.4% | [2] 17.1% | [3] 17.6% | [4] 10.2% | [5] 7.3% | [6] 16.8%

O=C1CCC(=O)N1CCc1cccc2ccccc12
inactive: [1] 5.45% | [2] -1.1% | [3] 30.4% | [4] 5.4% | [5] 2.4% | [6] -9.35%

Cc1ccc(Nc2nc(NS(=O)(=O)c3cc(C)c(Cl)cc3S)n(C)n2)cc1
inactive: [1] -15.1% | [2] -33.5% | [3] -29.7% | [4] -7.1% | [5] -32.9% | [6] -21.8%

Oc1ccc(N=Cc2ccc3ccccc3n2)cc1
inactive: [1] 36% | [2] 1.55% | [3] 19.1% | [4] 10.3% | [5] -19.8% | [6] 4.2%
